Reference: PubChem BioAssay AID504706 (National Center for Advancing Translational Sciences (NCATS), 2011)
The campaign covered roughly 320,000 compounds. About 200 (0.062%) were called active. A call without a number means that no potency is given here. Roughly 6% stayed inconclusive and do not appear here. Calls come from the whole dose curve; as a rule, active = well fitted activation curve with a large enough effect; inconclusive = small, poorly fitted or top-dose-only effect; inactive = no such curve, though single readings can be large or run the other way. This excerpt belongs to a sample that is enriched for actives.

Assay: qHTS assay for re-activators of p53 using a Luc reporter; note: nearly all actives have a fitted effect of over 45% in size
Settings: H1299 p53-A138V BP100-luciferase reporter, luminescence, 24 h; series mostly up to 92.2 µM
Source text: The p53 tumor suppressor plays a key role in suppression of tumorigenesis and in human carcinogenesis. It is frequently found inactivated in human cancers, mainly by point mutation. These point mutations are found in a wide variety of human cancers and a majority of them affect the DNA binding domain of the protein. The point mutations either alter native p53 conformation or abolish DNA contact. Additionally, cancer cells with p53 mutations are more resistant to chemo-radiation therapies. In order to find activators to reactivate this important protein, a cell-based screen for p53-dependent luciferase-reporter expression was developed. A p53-null H1299 lung cancer cell line was stably co-transfected with a temperature sensitive p53 mutant, p53-A138V, and a p53-responsive BP100-luciferase reporter. This cell model has previously been characterized in a gene chip profiling experiment for p53 activation. By lowering the culture temperature from 37 deg C (mutant p53 conformation) to 32 deg C (w.t. p53 conformation), a 30-60 fold increase in activation of luciferase activity is observed. At assay temperate, 37 deg C, basal reporter expression is very low and after the addition of detection reagent, a luminescent read-out is carried out. NIH Chemical Genomics Center [NCGC] NIH Molecular Libraries Probe Production Centers Network [MLPCN] MLPCN Grant: DA031088-01A1 Assay Provider (PI): Yi Sung, University of Michigan at Ann Arbor
5ul of 1000 cells per well are dispensed in all wells except column 4, into white solid-bottom TC-treated Kalypsys plates. The cells are kept in Opti-MEM and supplemented with 10% FBS and dispensed using a Multidrop (Thermo). Then using the Kalypsys pin-tool, 23nl of compounds are pinned. The compounds are starting concentration at 10mM, with 1:5 dilution, 4 points, and the control compound nocodazole is pinned in column 1 at 25mM, 1:3 dilution, in duplicate, 25mM nocodazole is pinned in column 2. Please note, all concentrations are working concentrations. 5ul of 1pM purified luciferase enzyme is dispensed using the Kalypsys dispenser in column 4. Plates are incubated for 24 hrs at 37 deg C, 5% CO2, and 95% humidity. Then 4ul of the detection reagent Amplite (ABD Bioquest) is added using the Kalypsys dispenser. Plates are incubated for 10 min at ambient room temperature and are then read on the ViewLux (Perkin Elmer) using a clear filter for a luminescent read-out.
Potency is the fitted concentration of half-maximal effect.

SMILES	Potency
CN(C(=O)c1cccc(NC(=O)C2CCN(C(=O)OC(C)(C)C)CC2)c1)C1CCC1	inactive
CCCc1cc(=O)[nH]c(SCC(=O)Nc2ccc(C(=O)Nc3ccccc3OC)cc2)n1	inactive
O=C(CSc1nc2ccccc2c(=O)n1-c1ccccc1F)N1CCOCC1	inactive
CC[C@]1(C(=O)OC)[C@H]2C(=O)N(Cc3ccccc3)C(=O)[C@H]2[C@H]2CN=C(SCc3ccc(Cl)cc3)N21	inactive
COc1cc(C2CC(=O)Oc3cc(OC)c(OC)c(OC)c32)cc(OC)c1OC (stereo not drawn)	inactive
CCCN=C1N(C)C[C@@H]2[C@@H]3C(=O)N(Cc4ccccc4)C(=O)[C@@H]3[C@](C)(C(=O)OC)N12	inactive
COc1ccc2[nH]c3c(c2c1)CCN1C(=O)C(CC(=O)NCCCN(C)C)C[C@H](C(=O)N2CCOCC2)[C@@]31CCC1CCCC1 (stereo partly drawn)	inactive
C[C@H](CO)N1C[C@H](C)[C@@H](CN(C)Cc2ccc(-c3ccccc3)cc2)Oc2ccc(NC(=O)Cn3cnnn3)cc2C1=O	inactive
COc1cc(C)ccc1OCC(=O)OCC(=O)c1ccc[nH]1	inactive
CC(C)(C)OC(=O)C[C@@H]1C/C=C\C[C@@H](CC(=O)N[C@@H](CO)Cc2ccccc2)C(=O)N2CCC[C@H]2COC1=O	inactive
C=CCC[C@@H](Cc1ccc(F)cc1)C(=O)O[C@H](CNC(=O)[C@H](CC=C)CC(=O)N(CCO)Cc1ccccc1)c1ccccc1	inactive
Cc1ccsc1C(=O)NNC(=O)COc1ccc(Br)cc1	inactive
CCN(CC)C(=O)[C@H]1C[C@H](CC(=O)NCC23CC4CC(CC(C4)C2)C3)C(=O)N2CCc3c([nH]c4cc(CCC(=O)N(C)C)ccc34)[C@]12C	inactive
CC(C)n1cnc2c(NCc3ccccc3)cc(OCC3CCN(C)CC3)cc21	inactive
CCN(C[C@H]1N[C@@](CC)(C(=O)OC)[C@H]2C(=O)N(Cc3ccccc3)C(=O)[C@@H]12)S(=O)(=O)c1ccccc1	inactive
Brc1ccc(-c2noc(-c3ccccc3)n2)o1	inactive
Cc1ccc(S(=O)(=O)Nc2ccc3c(c2)C(=O)N([C@H](C)CO)C[C@@H](C)[C@@H](CN(C)C(=O)Nc2cccc4ccccc24)O3)cc1	inactive
O=C(CSc1ncn[nH]1)Nc1nc(-c2cccc([N+](=O)[O-])c2)cs1	inactive
CCN(CC)c1ccc(C(=O)N/N=C(\C)c2cccc(OC)c2)cc1	inactive
N#CCCN(C(=O)COC(=O)c1ccc2c(c1)OCCO2)c1ccccc1	inactive
O=C(COC(=O)c1cccc(Cl)c1)NC(=O)NCc1ccccc1	inactive
O=C(COC(=O)CSc1ccccc1)Nc1ccc(F)cc1F	inactive
Cc1c(Cl)cnc(NC(=O)COC(=O)C2CCCC2)c1Cl	inactive
CCOC(=O)C1=CN(Cc2ccc(Br)cc2)S(=O)(=O)NC1C (stereo not drawn)	inactive
CC(C)(C)OC(=O)C[C@@H]1C/C=C\C[C@H](CC(=O)N[C@@H](CO)Cc2ccccc2)C(=O)N[C@H](Cc2ccccc2)COC1=O	inactive
CCN1C[C@@H]2[C@@H]3C(=O)N(Cc4ccccc4)C(=O)[C@@H]3[C@](Cc3ccccc3)(C(=O)OC)N2C1=NC1CCCCC1	inactive
COc1cc(C(=O)NC2CCN(C)CC2)ccc1Nc1ncc2c(n1)N(C1CCC(O)CC1)CCC(=O)N2C (stereo not drawn)	inactive

SMILES	Potency
Cc1c(NC(=O)C(C)OC(=O)c2ccccc2O)c(=O)n(-c2ccccc2)n1C (stereo not drawn)	inactive
O=C(CSc1ncn[nH]1)Nc1ccc(Br)cc1Br	inactive
Cc1ccc(S(=O)(=O)N2CCN(C(=O)CN3C(=O)NC(C)(c4ccc(Cl)cc4)C3=O)CC2)c(C)c1 (stereo not drawn)	inactive
O=C(COC(=O)c1cc[n+]([O-])cc1)Nc1ccc(Cl)c(C(F)(F)F)c1	inactive
Cn1c(N)c(C(=O)COC(=O)c2cccc(S(=O)(=O)N3CCOCC3)c2)c(=O)n(C)c1=O	inactive
COC(=O)[C@]1(Cc2ccccc2)N[C@H](CN(C)S(=O)(=O)c2ccc(OC(F)(F)F)cc2)[C@@H]2C(=O)N(C)C(=O)[C@@H]21	inactive
O=C1N[C@@H](c2ccccc2)COC(=O)[C@H](Cc2ccc(F)cc2)C/C=C\C[C@@H]1CC(=O)N(CCO)Cc1ccccc1	inactive
O=C(CCc1nc2ccccc2c(=O)[nH]1)OCC(=O)c1cccc(Cl)c1	inactive
CC[C@]1(C(=O)OC)[C@H]2C(=O)N(Cc3ccccc3)C(=O)[C@H]2[C@H]2CN=C(SCc3ccccc3)N21	inactive
C/C(=N\Nc1ncc(Cl)cc1Cl)c1cccs1	inactive
Cc1ccc(C(=O)NCC(=O)NC2CC2)cc1	inactive
O=S(=O)(c1cccs1)N1CCN(CCOc2ccccc2)CC1	inactive
CC[C@@]1(C(=O)OC)N[C@H](CN(C)C(C)=O)[C@@H]2C(=O)N(C)C(=O)[C@@H]21	inactive
COc1ccc(OC)c(NC(=O)COC(=O)Cc2ccsc2)c1	inactive
CC[C@@H](C)[C@@H]1CN([C@@H](C)CN2CCC[C@H]2CN2C(N)=NC[C@H]2C(C)C)C(=N)N1CCc1ccc(Cl)c(Cl)c1	inactive
Cc1ccc(S(=O)(=O)N2CCN(C(=O)COC(=O)CNC(=O)c3ccc(C(C)(C)C)cc3)CC2)c(C)c1	inactive
CCOC(=O)C1=C(C)N(C[C@@H]2CC[C@@H](Cc3ccc(-c4ccccc4)cc3)O2)C(=O)NC1c1ccc([N+](=O)[O-])cc1 (stereo partly drawn)	inactive
CN(Cc1ccc(CNC[C@H]2O[C@@H](n3cnc4c(N)ncnc43)[C@H](O)[C@@H]2O)o1)S(C)(=O)=O	inactive
Nc1ncnc2c1ncn2[C@@H]1O[C@H](CNCc2cccn2-c2nccs2)[C@@H](O)[C@H]1O	inactive
C[C@H](CO)N1C[C@H](C)[C@H](CN(C)C(=O)Nc2ccc(C(F)(F)F)cc2)Oc2c(NC(=O)c3ccncc3)cccc2C1=O	inactive
CN(C(=O)c1cccc(NC(=O)Cc2cccc([N+](=O)[O-])c2)c1)C1CCCCC1	inactive
O=C(CSc1nc(-c2ccccc2)cs1)Nc1cccc([N+](=O)[O-])c1	35.5 µM (active)
CC(C)NC(=O)Nc1cccc2c1O[C@@H](CN(C)S(=O)(=O)c1ccc(F)cc1)[C@@H](C)CN([C@H](C)CO)C2=O	inactive
CC(=C/c1ccccc1)/C=N/NC(=O)c1cc(C)oc1C	11.2 µM (active)
CSCCC1NC(=O)N(CC(=O)Nc2cccc(S(=O)(=O)N3CCCCCC3)c2)C1=O (stereo not drawn)	inactive
CC(C)N(C(=O)[C@H]1C[C@H](CC(=O)NC(C)(C)C)C(=O)N2CCc3c([nH]c4ccc(Cl)cc34)[C@]12C)C(C)C	inactive
